MRP reversal: MRP-mediated drug resistance reversal | AID 602 | differential viability (reversal), % at 10 µM | H69AR cells + 2 uM doxorubicin, CellTiter-Glo, 72 h | actives 0.04% (n = 85,000);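 active = viability drop by adding the cancer drug above about 55%, with treated viability meeting a 40% cutoff, limit read from the data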;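 also: larger differential means the compound sensitizes cells more to doxorubicin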
CYP2C9 inh: blocks human cytochrome P450 2C9; actives 20% (n = 96,000); AID 777; inhibition, % at 5 µM; CYP2C9 Supersomes, luciferin-H conversion, luminescence; P11712;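 active = blocking of liver enzyme CYP2C9 beyond about 50% at 5 µM, limit read from the data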
CYP2C19 inh: human CYP2C19 inhibition | CYP2C19 Supersomes, luciferin-H EGE luminescence, 30 min | inhibition, % at 5 µM | actives 21% (n = 96,000);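 active = CYP2C19 inhibition above a set limit at 5 µM in the primary screen, cut at about 50% in these data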
Target sequence (P33261 whole entry, looked up): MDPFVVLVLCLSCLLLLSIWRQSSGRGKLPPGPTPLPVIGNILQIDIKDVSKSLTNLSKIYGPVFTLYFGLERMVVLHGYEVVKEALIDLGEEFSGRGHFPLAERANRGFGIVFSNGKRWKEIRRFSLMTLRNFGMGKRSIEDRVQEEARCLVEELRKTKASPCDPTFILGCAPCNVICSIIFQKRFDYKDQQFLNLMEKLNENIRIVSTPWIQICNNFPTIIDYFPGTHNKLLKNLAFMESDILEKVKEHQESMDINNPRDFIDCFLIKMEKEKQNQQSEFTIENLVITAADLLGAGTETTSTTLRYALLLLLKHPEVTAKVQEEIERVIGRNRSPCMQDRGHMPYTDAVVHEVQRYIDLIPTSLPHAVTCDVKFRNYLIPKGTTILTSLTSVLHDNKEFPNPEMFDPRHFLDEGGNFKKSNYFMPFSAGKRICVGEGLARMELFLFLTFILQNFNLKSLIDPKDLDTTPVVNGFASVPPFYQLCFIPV
MRP-1 activ: activators of MRP-1; H69AR cells + doxorubicin, viability rescue, CellTiter-Glo; viability increase, % at 10 µM; actives 0.61% (n = 140,000); AID 799;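 active = viability gain under doxorubicin at or above a set limit, the compound median plus 3 SD, cut at about 4.7% in these data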;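 also: MRP-1 overexpressing cells given doxorubicin 25 µM after compound pretreatment; 18-22 h compound pretreatment then 72 h with doxorubicin before readout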
CYP2C19 activ: cytochrome P450 2C19 (human) activation | P33261 | recombinant CYP2C19, luciferin-H EGE luminescence; stronger effect = higher value; 0 = fully inhibited enzyme, 1 = untreated enzyme | activation factor at 5 µM | 96,000 tested, under 10 active | AID 1025;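 active = activation factor of at least 2 at 5 µM in the primary screen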
CYP2C9 activ: increases human cytochrome P450 2C9 activity | actives 1.4% (n = 96,000) | recombinant CYP2C9, luciferin-H conversion, luminescence; stronger effect = higher value; factor 1 = untreated enzyme, 0 = blocked | activation factor at 5 µM | AID 1024 | P11712;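 active = activation factor of 2 or more for CYP2C9 at a 5 µM dose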
Numbers stand for hits; n = inactive; x = no result shown. Compounds with a hit are over-represented: about 21% of the library has one in this group of screens.

SMILES	MRP reversal	CYP2C9 inh	CYP2C19 inh	MRP-1 activ	CYP2C19 activ	CYP2C9 activ
O=C(NCC1COc2ccccc2O1)C1CCN(S(=O)(=O)c2cccc3nsnc23)CC1 (centres undefined)	n	n	59	n	n	n
CCOC(=O)c1nn(-c2ccc(C)cc2)cc1O	n	n	61.2	n	n	n
COc1ccc(S(=O)(=O)N(C)CC(=O)Nc2cccc(C(C)=O)c2)cc1	n	n	88	n	n	n
COC(=O)Cc1ccc(N(Cc2ccccc2F)S(=O)(=O)c2ccc(Cl)cc2)cc1	x	x	x	n	x	x
COc1ccc(Cn2c(SCc3ccc(C)cc3)nc3cc(OC)c(OC)cc3c2=N)cc1Cl	x	69	n	n	n	n
COc1cc2nc(SCc3ccc(C(F)(F)F)cc3)n(Cc3cccs3)c(=N)c2cc1OC	x	n	n	n	n	n
CCCNC(=O)CCC(=O)Nc1ncc(-c2ccc(C)cc2)n1C	n	n	n	n	n	n
O=C(CSc1ccc(Cl)cc1)Nc1ccc(N2CCN(C(=O)c3ccco3)CC2)cc1	n	64	n	n	n	n
CCc1ccccc1N(CC(=O)N/N=C/c1ccc(OC(=O)OC)c(OC)c1)S(C)(=O)=O	x	50	n	n	n	n
Cc1ccc(Nc2c([N+](=O)[O-])ccc3c2=NC2(CCCCC2)N=3)cc1	x	n	n	n	n	n
O=C(O)COc1ccc(=O)n(-c2ccccc2)n1	n	n	n	n	n	n
O=C(Cn1cnc2ccccc2c1=O)NCCC(=O)N1CCN(c2ccccc2)CC1	n	n	n	n	n	n
COc1ccccc1C(NC(=O)C1CCCCC1)c1c(O)ccc2ccccc12 (centres undefined)	x	x	x	n	x	x
CC(C)(C)c1ccc(Oc2cccc(C3CC(=O)C(C4NCCc5ccccc54)C(=O)C3n3cncn3)c2)cc1 (centres undefined)	n	n	n	n	n	n
Cc1ccc(/C=C(/C#N)c2nc(CCN3C(=O)c4ccccc4C3=O)cs2)cc1	x	51.4	52.9	n	n	n
Cc1cc(C)c(S(=O)(=O)N2CCCCC2)c(C)c1N(C)S(=O)(=O)c1ccc(Cl)cc1	x	x	x	n	x	x
CC(C)(C)S(=O)c1cccs1 (centres undefined)	n	n	n	n	n	n
CC(=O)N1CCc2ccc(S(=O)(=O)N3CCN(C)CC3)cc21	x	x	x	n	x	x
C=CCN(c1ccccc1)S(=O)(=O)c1ccc2c(c1)oc(=O)n2C	n	n	87	n	n	n
CCc1nc2sc3c(c2c(=O)n1N)CCC3	n	n	n	n	n	n
CC(C)Oc1ccccc1C1CC(=O)Nc2cc3c(cc21)OCO3 (centres undefined)	n	76	99	n	n	n
COC(=O)c1c(-c2ccc3ccccc3c2)csc1NC(=O)Cc1ccc(OC)c(OC)c1	x	79.7	n	n	n	n
CC(=O)Nc1ccc(NC(=O)C(Cc2ccccc2)NC(=O)C2CCC(C)CC2)cc1 (centres undefined)	x	x	x	n	x	x
CNC(=O)c1ccc(Nc2nnc(-c3ccc(C)c(S(=O)(=O)NCC4CCCO4)c3)c3ccccc23)cc1 (centres undefined)	x	x	x	n	x	x
Nc1nonc1-n1nnc(C(=O)O)c1-c1cccs1	n	83.8	n	n	n	n
SMILES	MRP reversal	CYP2C9 inh	CYP2C19 inh	MRP-1 activ	CYP2C19 activ	CYP2C9 activ
COc1cc2c(cc1NC(=O)CN(C)Cc1ccc(OC)c(OC)c1)oc1ccccc12	x	x	x	n	x	x
Cc1ccc(C(=O)Nc2ccc3c(c2)nc2n3CCSC2)cc1	n	n	n	n	n	n
O=C(COC(=O)CNS(=O)(=O)c1cccc(Br)c1)Nc1ccccc1Sc1ccccc1	x	x	x	n	x	x
O=S(=O)(Cc1ccccc1)N1CCCC1	n	n	n	n	n	n
COc1ccc(CNC(=O)C2CCCN(S(=O)(=O)c3c(C)nn(C)c3C)C2)cc1 (centres undefined)	n	n	n	n	n	n
Cc1sc2ncnc(SCC(=O)NCC(C)C)c2c1C	x	61	n	n	n	n
Cc1ccc(NC(=O)C2CC(=O)N(c3ccc4c5c(cccc35)CC4)C2)cc1 (centres undefined)	x	55.9	n	n	n	n
Cc1c2cnn(CC(=O)N3CCN(c4ncccn4)CC3)c(=O)c2c(C)n1Cc1ccc(F)cc1	n	x	x	n	x	x
CCOC(=O)C(Oc1ccc2c(-c3ccccc3)cc(=O)oc2c1C)c1ccccc1 (centres undefined)	x	x	x	4.7	x	x
COc1cccc(C(=O)CSc2nc3ccccc3n2CC(=O)N2CCOCC2)c1	n	68	n	n	n	n
CCN(CC(=O)Nc1cc(Cl)ccc1C)c1ncnc2sc(C)c(C)c12	x	x	x	n	x	x

Assay outcomes (PubChem)
